Assay [1] deals with HaCat. Briefly: Cytotoxic Profiling of Annotated Libraries Using Quantitative High-Throughput Screening (AID 1296008). Also: potency is read from the fitted curve at half-maximal effect. As to max response: % is scaled to controls: 0 for no effect and ±100 for the full control effect. Particulars: Five cell lines viability, CellTiter-Glo ATP luminescence, 48-72 h; max response: active compounds read low. The gist of the method: (§1)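 Compounds were pin-transferred onto cells and incubated 48 or 72 hr at 37 degree Celsius, 95% humidity. CellTiter-Glo was added, plates sat 10 min at room temperature, then ATP-coupled luminescence was imaged as the viability read-out.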
For orientation: ATP-based viability assays read luminescence as a measure of living cells.

The test system of a further assay is NIH3T3. Described as above. The following applies: Five cell lines viability, CellTiter-Glo ATP luminescence, 48-72 h; max response: active compounds read low. The essentials:
as §1

In assay [2] the test system is HACAT. Description: qHTS assay to identify novel small-molecules to repurpose for Merkel cell carcinoma treatment (AID 1296009). Particulars: MCC and control cell lines, CellTiter-Glo viability, 72 h; at 44.8 µM (top of the series) unless noted. The essentials:
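Cells exposed to NPC (8-point) and MIPE (11-point) compound dilutions for 72 hr at 37 degree celsius; viability read by CellTiter-Glo luminescence, normalized to no-cell and DMSO in-plate controls.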
Background: qHTS replaces the single test concentration by a dilution series.

The subject of a further assay is KB-3-1. Briefly: Cytotoxic Profiling of Annotated Libraries Using Quantitative High-Throughput Screening (AID 1296008). Also: potency is read from the fitted curve at half-maximal effect. As to max response: % is scaled to controls: 0 for no effect and ±100 for the full control effect. The following applies: Five cell lines viability, CellTiter-Glo ATP luminescence, 48-72 h; max response: active compounds read low. The gist of the method: as §1
Another assay has as its system JCK. Description: qHTS profiling for inhibitors of Plasmodium falciparum proliferation (AID 504749). Also: potency is read from the fitted curve at half-maximal effect. Particulars: P. falciparum in erythrocytes, SYBR Green DNA, 72 h; series mostly up to 28.7 µM. The gist of the method: (§2)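 P. falciparum-infected erythrocytes (0.3% parasitemia, 2.5% hematocrit final) were exposed to compounds for 72 h at 37 C in 5% CO2, then lysed with SYBR Green buffer overnight at room temperature; parasite DNA fluorescence was normalized to artemisinin and DMSO controls.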

In the next assay the test system is N140. Described as above. The following applies: P. falciparum in erythrocytes, SYBR Green DNA, 72 h; series mostly up to 28.7 µM. The gist of the method: as §2
For another assay, the system named is P93_24. The description is as above. Particulars: P. falciparum in erythrocytes, SYBR Green DNA, 72 h; series mostly up to 28.7 µM. The gist of the method: as §2
Another assay has as its system PAD. The description is as above. The following applies: P. falciparum in erythrocytes, SYBR Green DNA, 72 h; series mostly up to 28.7 µM. The gist of the method:
as §2

Another assay relates to PC15. The description is as above. The following applies: P. falciparum in erythrocytes, SYBR Green DNA, 72 h; series mostly up to 28.7 µM. The essentials: as §2
The next assay has as its system PC26. The assay is described as above. Particulars: P. falciparum in erythrocytes, SYBR Green DNA, 72 h; series mostly up to 28.7 µM. The essentials: as §2
Another assay concerns PC49. The assay is described as above. The following applies: P. falciparum in erythrocytes, SYBR Green DNA, 72 h; series mostly up to 28.7 µM. The gist of the method: as §2
The next assay relates to SC27B. Described as above. The following applies: P. falciparum in erythrocytes, SYBR Green DNA, 72 h; series mostly up to 28.7 µM. The essentials: as §2
Another assay deals with TAB109. Described as above. The following applies: P. falciparum in erythrocytes, SYBR Green DNA, 72 h; series mostly up to 28.7 µM. The essentials:
as §2

In the next assay the test system is TAB113. The assay is described as above. The following applies: P. falciparum in erythrocytes, SYBR Green DNA, 72 h; series mostly up to 28.7 µM. The essentials: as §2
The next assay relates to TAB165. The description is as above. Particulars: P. falciparum in erythrocytes, SYBR Green DNA, 72 h; series mostly up to 28.7 µM. The gist of the method: as §2
Another assay has as its system W2. The description is as above. Particulars: P. falciparum in erythrocytes, SYBR Green DNA, 72 h; series mostly up to 28.7 µM. The gist of the method:
as §2

A further assay has as its system P94_40. Described as above. The following applies: P. falciparum in erythrocytes, SYBR Green DNA, 72 h. The gist of the method:
as §2

The values that follow come from PubChem BioAssay (NCATS).

Results filed as inconclusive are left out. Values without a mark were called inactive. Active and inactive are the calls of the source. Calls follow the shape of the dose curve; as a rule, active = well fitted inhibition curve with a large enough effect; inconclusive = small, poorly fitted or top-dose-only effect; inactive = flat fitted curve, though single readings scatter.
Also: nearly all actives have a fitted effect of over 60% in size.

`COc1cc2ncc(-c3ccccc3)nc2cc1OC`: the compound was called inactive in the assay with HaCat [1], in the assay with NIH3T3 and with HACAT [2].
Consider `COC(=O)c1ccc2c(c1)nc(NC(=O)c1ccccc1)n2CCCc1ccccc1`, for which the result with HaCat [1] and in the assay on HACAT [2] was inactive. In addition, the max response in the assay on NIH3T3 is 1.52%.
For `C=C1C(=O)OC2CC(C)=C(C(C)CCCOC(C)=O)C(OC(=O)CC(C)CC)C12` (configuration not stated), the results for the max response in the assay with HaCat [1] and in the assay on NIH3T3 were -2.4% and -17.5%, respectively.
Turning to `CCCCc1cc2c(=O)c(C(=O)OC)c[nH]c2cc1OCc1ccccc1`, the max response with KB-3-1 was -10.6%.
Turning to `C#CCOc1ccc2c(c1)c(-c1ccc(C(C)C)cc1)nc(=O)n2C(C)C`, the compound was classed as inactive in the assay on HaCat [1] and with HACAT [2]. In addition, in the assay on NIH3T3, the max response was -1.76%.
`C1CNCCN1`: the max response in the assay with KB-3-1 was -7.97%.
With `CC(=O)OC1CC2(C)C(CCC(C)C23Cc2c(O)cc(CO)c(C=O)c2O3)C(C)(C)C1O` (configuration not stated), the outcome in the assay with HaCat [1] was inactive. The max response in the assay with NIH3T3 is 1.46%. Also, in the assay on HACAT [2], the outcome is “inactive [at 17.4 µM]”.
On to `Nc1nc2c(c(N3CC[C@@H](N)C3)n1)CCCc1ccccc1-2`, for which the call with HaCat [1] and in the assay on HACAT [2] was inactive. Besides, the max response with NIH3T3 is -2.56%.
In the case of `C=C[C@@]1(C)CCC2C(=CCC3[C@]2(C)CCC[C@@]3(C)C(=O)O)C1` (some centres not stated), the values for the max response in the assay on KB-3-1 and in the assay with NIH3T3 were -10.5% and -28.5%, respectively.
As for `C=C1CC2C3CCC4=CC(=O)C=C[C@]4(C)[C@@]3(F)[C@@H](O)C[C@]2(C)[C@@]1(O)C(=O)COC(C)=O` (some centres not stated), the max response in the assay on KB-3-1 was 3%.
`C=C1C(=O)O[C@@H]2C[C@H](C)[C@@H]3CC(=O)[C@H](O)[C@@]3(C)C[C@H]12`: the compound was called inactive in the assay on KB-3-1. Further, the max response in the assay with NIH3T3 was -22.8%.
On to `COc1cc(CCO)ccc1O[C@@H]1O[C@H](CO)[C@@H](O)[C@H](O)[C@H]1O`, for which the max response with NIH3T3 is -23.9%.
Consider `CCCOc1ccc2nc(NC(=O)OC)sc2c1`, for which the Potency entry in the assay with JCK, in the assay on N140, with P93_24, in the assay on PAD, with PC15 and in the assay with PC26 was “inactive” each time. Further, the Potency result in the assay with PC49, in the assay on SC27B, in the assay on TAB109, in the assay with TAB113, in the assay with TAB165 and in the assay with W2 was “inactive” each time. The Potency in the assay with KB-3-1 was 10.3 µM (active).
As to `O=P(O)(O)OC(CO)CO`, in the assay with KB-3-1, the max response is 1.53%.
As to `C=C(C)[C@@H]1CC=C(COC(=O)NC(=O)c2ncn3c(=O)n(C)nnc23)CC1`, the max response in the assay with KB-3-1 was 2.36%. In addition, in the assay on NIH3T3, the Potency is 18.4 µM (active).
With `CC(=O)O[C@@H]1[C@@H](OC(C)=O)[C@H](C)O[C@@H](O[C@H]2[C@@H]3C=CO[C@@H](O[C@@H]4O[C@H](CO)[C@@H](O)[C@H](O)[C@H]4O)[C@@H]3[C@@]3(CO)O[C@@H]23)[C@@H]1OC(=O)/C=C/c1ccccc1`, the max response was 2.67% in the assay with KB-3-1 and -8.05% in the assay with NIH3T3.
Regarding `C=CCNC1=C2C[C@@H](C)C[C@H](OC)[C@H](O)[C@@H](C)/C=C(\C)[C@H](OC(N)=O)[C@@H](OC)/C=C\C=C(/C)C(=O)NC(=CC1=O)C2=O`, the Potency with JCK is 12.6 µM (active); with N140, 0.891 µM (active); in the assay on P93_24 it was 1.26 µM (active); in the assay on P94_40, 0.794 µM (active); in the assay on PAD, 2 µM (active); in the assay with PC15 it was 2 µM (active). The Potency in the assay on PC26 is 1.51 µM (active); with PC49, 6.31 µM (active); with SC27B, 1.78 µM (active); in the assay on TAB109 it was 2 µM (active); with TAB113, 1.78 µM (active); in the assay on TAB165 it was 1.41 µM (active). The Potency in the assay on W2 was 1.2 µM (active). Besides, the max response in the assay on KB-3-1 was -34.3%.
